Assay results published in PubChem BioAssay AID1508600 (Functional Genomics Laboratory (NCATS/FGL), 2020).
Out of some 53,000 sequences screened, about 3,700 (7%) were called active. The full list was thinned out, with actives kept by preference. A number with no mark means an inactive call.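 Rule for the calls: active = gene knockdowns whose robust z-score for IL-1 alpha signal is at least 2 or at most -2, so actives lie on both sides; inactive = the rest.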

assay: Components of the Cytosolic LPS Sensing Pathway: Gene Identification via Genome-wide siRNA Screen; conditions: RAW264.7 macrophages, IL-1a HTRF, actives lie on both sides, screened at 100 nM (by protocol), cells primed 5 h with Pam3CSK4 first;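 note: robust z of the log signal after scaling to non-targeting control siRNA wells of the plate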
Method in brief: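 RAW264.7 mouse macrophages reverse-transfected with single siRNAs (100 nM final) for 48h, primed with Pam3CSK4 for 5 hours, then transfected with LipidA for 24 hour. Supernatant IL-1a read by HTRF; values normalized to negative-control median, log-transformed robust z-scores.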

Sequence	z-score
GGAAGAAGCAGCAAGAAGATT against Ttc39b	-2.16 (active)
GGUUCUUUCGACUUCCUGCTT against Ccbe1	-0.166
GGAGAGAUCAUACACUUUGTT against BC048679	0.43
CCCUAGGGUGAUGAAGCAUTT against Ckmt2	-0.984
GGAGUAGCAAAGAACUGCUTT against Arpc4	-0.762
GGGCUUUGGACAUCUCCUATT against Serpina3c	-1.98
GCUUCCUUAUUGACAAUGGTT against Rbm19	0.596
CGAGUAUUUUGAAAUCCUGTT against Cdcp3	0.406
CGGUAAACUGGUUUUACUUTT against Otulin	1.8
GGCUGUGCAAGCAAAACCUTT against Mad1l1	-1.43
GGACACAUUCGAAUGAACCTT against Mkrn2	0.0809
GGUGCUAGGAAUGAACGGGTT against Ripply1	0.478
GGUUUUCCCACAUGUCAGATT against Zmat5	0.805
GGAAAUUGUCUUUGGCUUUTT against Otop1	-0.0923
GGUAUUAGAAGAUAAUGACTT against Akt3	-1.12
GGACCUUUUGUGAACUUACTT against E2f3	4.53 (active)
GGUGAUUCGUCAGAAGCUGTT against Gpr84	-0.61
GCAGGAUGCAGCGAUAGUUTT against Slc2a6	-0.952
CGUGUACCAGCUACCUAAGTT against Phc2	-1.31
UCAUCGCAACCAUCCACAGTT against Olfr530	0.464
GCUGCUGUGACUUAGAUAATT against Cds2	-0.668
GCUGUUAAAACUCUCGUUATT against Pdk3	2.02 (active)

Sequence	z-score
GGAGAAAUAUGUAUGUACATT against Ece2	2.01 (active)
GCCAAUGCAGGGUAAGUACTT against Tmtc2	-2.83 (active)
GCAGGGAAUAGCAAACUUATT against Nfil3	1.18
GGGAAGAUGUGGAUGUCAUTT against Oprk1	-1.05
GCAGGUUUGAUAUAAAAUCTT against Uba2	0.162
GGAUACAUUAAUUGUUUGGTT against Ppp4r3b	2.55 (active)
GGUCAAAACAUGUUGAAGGTT against B330016D10Rik	0.15
CGGAGUAGCGAUUAUGGUGTT against Art5	-0.535
GCCUACAUAACCUUAAUAUTT against Slc4a10	2.2 (active)
GCAAACUCGGACUUUCAAATT against Lamtor3	0.443
GGUAGAGGAUCUCUCUAAATT against Fbxo44	-0.444
GGCAAACAACUGAAUAAGGTT against Pbsn	-0.611
GGGACUGGCACCAUUUGUUTT against Cetn4	-0.289
GGUCUUUGUGUCCACCUACTT against Gpr162	0.669
GGAUUUUGACAGUCUGUGUTT against Endou	-0.438
CGAGAUCAUCUCAAAUAUCTT against Man2a1	-0.0408
CGGCAAGCCCAAAAAGGUCTT against Dlx3	-2.34 (active)
GCUUGUUCGGGAAUCUUAUTT against Olfr292	0.116
GCCUCUGAUGUAAACAGGATT against Nr2c2ap	0.883
GCAGAGGCUCUCCUUAUAGTT against Ccser2	0.747
GCCUUUAUAGGAUUUCAAATT against Ppp2r5e	0.678
GCCAGUGAGUUUAUCAGCCTT against B4galnt3	0.706

Sequence	z-score
CCUCUCAGUGGUUGAAAUGTT against Wdr5	-2.46 (active)
CCAGAAGCCAUUAACUAUGTT against Lck	-0.479
GCAUGAUUACCAGAACCACTT against Fcgr2b	0.225
GGUUUGUAAAGGUUAUGACTT against Nell2	0.0203
GGAGUUGUCUACCAAAGUUTT against Reep5	0.609
GGCUAUCCAGAGAUACGUGTT against Snrnp25	-0.571
GGUGGACAAGGAGAGGACUTT against H2-Q1	0.109
GGGUGACCUAAAGAAUUAATT against Ybx3	0.849
CCUGAACGACAGAUUGGCATT against Krt20	-0.697
GGUCUUGCUGAUCAACAACTT against Adgrb2	2.53 (active)
GCAUUACUUUAAGCCAUAUTT against Rbl1	3.57 (active)
CGUAGUGUUCUGUGUUUAUTT against Mif	1.36
GGCUUACACAAAAAUCUGUTT against Camk2d	-0.36
GCAGUACGCUGCAUUUAAATT against Mtrf1l	0.551
GGUCAACAAGCAUGCAUUUTT against Wars	-1.65
GCUGAUCGCUUUGAUUCGATT against Fkbp11	-0.495
GCAAACUAUAGGUGCGUUGTT against Dscc1	0.885
GGCCUAUGUCAGCACUUUATT against Eif3f	-0.113
GGAAGUAUGAAAUUAUCAGTT against Car12	0.0371
GCGAGAUGCCAACAAACUGTT against Pacs1	0.678
GCGCAAACUUUAAUAACACTT against Zkscan1	0.604
GCUGCUCAAGUUGUGGUGATT against Sord	1.56

Sequence	z-score
GGAGCAGAUACAGAAGAUCTT against Pfdn2	-1.21
GGAUUUGUACACACUUCAATT against Tcim	1.48
GGUGAUGGCUGUUCCUUUCTT against Zdhhc2	0.533
GGUCCACUGAUUCUGAUAATT against Cyp4a31	1.79
GGCUGAGAAAACCAAAGGGTT against Cfdp1	1.9
GGAAAAAGCCAAGCUCAUCTT against Syt3	-1.5
CGUGGAAGAAAUAAUUAGGTT against Faap24	0.664
CCAGUGCAGGACCUCAUUUTT against Sod1	-2.06 (active)
GGCAGACAUCACAAUGGCUTT against Hemgn	-0.201
GGACCUGAACAAUAAGGUUTT against Tagap	-1.78
GGAAGAUGUAUUCUUCUCCTT against Gemin4	0.499
GGAACUGAAAAACUCAACUTT against Evi2a	-3.13 (active)
GGAUCUAAAGGUGAGUCAATT against Dcaf12l1	-0.388
GGCAAAUGGAAAAUUCUGCTT against Rlim	0.982
GGUCAACAUUAAAAUACUGTT against Map2k4	-0.0649
GGUCGGGAUUUAAUUUGUATT against Bbs9	0.978
GCUACUGAACGAGAAUGCCTT against Zc3h12a	0.394
GGCUGAAAAAAGUGGAGAATT against Sh3bgr	2.12 (active)
GCCAUUUCUUAUCAAGUGGTT against Laptm4a	-2.63 (active)
CGAACAGAGUCUAAUCUCATT against Ptpn1	1.69
CCCAGAACGGGAUGAUUCUTT against Trex2	2.77 (active)
CGUGCUUAGCAAUCUGAAUTT against Bcl6b	2.44 (active)

Sequence	z-score
GCGACUACAAGGAUACCCUTT against Krt71	0.169
GGUGUUAGCGAAAUGCUCATT against Prl7b1	-0.875
GGACAAAGUUGUUCCUUCUTT against Zfp13	-2.62 (active)
GCAAAAGUGUAUCAUGAUGTT against Olfr1052	-2.17 (active)
GGAAGAAGCUCUAUGCUGATT against Fbxo9	-0.589
GGCAUUCUGAAAACAACUCTT against Hvcn1	2.02 (active)
CCACAUCAAGUCUAUCAUCTT against Ryr1	-1.19
CCCUAUACAGCGUACCCAATT against Eya2	-0.754
CGGAGAGGAUUUCAUCGAATT against Azgp1	0.0877
GGCUGACUCGCUUUCACCATT against Efna2	0.522
CCAUUCUCAGGCAAAUACUTT against Pid1	2.11 (active)
GCACUGGACUUAGGAUGGUTT against Ankrd22	2.2 (active)
GCAGCAUCGCUAUGUCCUGTT against Ccl26	0.182
GACGCAAGCAGCAUUUUAUTT against R3hdm4	-0.207
GGAACCUCCUUAUUCAAUGTT against Rspry1	0.0592
GCGGCCUUCGAAGAUAUUCTT against Pnliprp2	-0.144
GGAAAAGUGGUGAACGACATT against Tm4sf4	0.798
GGACUUUCUAAGGGUAAAATT against Luzp1	-0.0646
GGCGAUCAGGCAUCAUCCUTT against Aox1	-0.153
GGUUAAAAACAACUGAAAGTT against 9630028B13Rik	-1.04
